PubChem BioAssay (NCATS)
Inconclusive results are not listed. A call without a number means that no potency is given here. Activity calls are given as the source filed them. Unless noted, calls follow the shape of the dose curve; as a rule, active = well fitted curve in the direction sought with a large enough effect; inconclusive = small, poorly fitted or top-dose-only effect, or another doubt; inactive = no such curve, though single readings can be large; an effect the other way counts as inactive or inconclusive.

Columns and labels:
[1] = target: alpha-glucosidase (Oryza sativa, rice) (UniProt Q653V4); assay: Counterscreen for Glucocerebrosidase Inhibitors: qHTS Assay for Rice alpha-Glucosidase at pH 5.0 (AID 997)
Method in brief: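 Rice alpha-glucosidase (4 nM final) with 400 uM 4-methylumbelliferyl-alpha-D-glucopyranoside in citrate buffer pH 5.0, 20 min at room temperature, stopped at pH 10; fluorescence 365/440 nm, compounds 0.7 nM–77 uM, AC50 from Hill fits.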

[2] = Validation of Assay for Modulators of Lamin A Splicing (AID 1459; active = well fitted curve in the direction sought with a large enough effect in the signal ratio; the % refers to the signal ratio;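 also: cells exposed to compound for two days before reading; ratio rise marks activators and ratio drop marks inhibitors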)
Method in brief: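 S3 HeLa stably expressing lamin A-EGFP splicing minigene and DsRed2, 600 cells/well in Opti-MEM with 2% FBS, treated 48 h at 37C; laser-scanning cytometry gives GFP/RFP total intensity ratio; ancitabine positive control, 0.5% DMSO vehicle.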

[3] = target: DNA repair nuclease/redox regulator APEX1 (Homo sapiens) (UniProt P27695); assay: qHTS Validation Assay for Inhibitors of the Human Apurinic/apyrimidinic Endonuclease 1 (APE1) (AID 1705;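 also: TAMRA fluorescence gain over two minutes as APE1 cuts a quenched THF abasic duplex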)
Method in brief: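 Fluorogenic double-stranded THF abasic-site substrate (5'-TAMRA/3'-BHQ-2), 50 nM final. Enzyme preincubated with compound 15 min at room temperature, then substrate added. Kinetic fluorescence (ex 525/em 598 nm) read three times at 60 s intervals; activity taken as third-minus-first read difference.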

[4] = Counterscreen for APE1 Inhibitors: Fluorescent Dye Displacement Validation Assay (AID 1707)
Method in brief: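 Thiazole Orange (250 nM) bound to 50 nM TAMRA-labelled dsDNA with tetrahydrofuran abasic site; displacement by DNA-binding compounds lowers fluorescence. Buffer 50 mM Tris-HCl pH 7.5, 50 mM NaCl, 2 mM MgCl2, 0.01% Tween-20; endpoint read at 480/540 nm.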

[5] = target: Endonuclease 4 (Escherichia coli (strain K12)) (UniProt P0A6C1); assay: Counterscreen for APE1 Inhibitors: qHTS Validation Assay for Inhibitors of Endonuclease IV (AID 1708)
Method in brief: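 qHTS concentration-response format; LOPAC1280 tested under APE1-screen conditions. 2 nM enzyme, 15 min compound preincubation at RT, then 50 nM TAMRA/BHQ-2 abasic substrate; kinetic fluorescence read, three reads at 60 s intervals.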

[6] = qHTS for differential inhibitors of proliferation of Plasmodium falciparum line 7G8 (AID 1815);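 also: parasite growth measured after three days of incubation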; also: potency is read from the fitted curve at half-maximal effect
[7] = qHTS for differential inhibitors of proliferation of Plasmodium falciparum line GB4 (AID 1816); settings: Potency: Plasmodium falciparum GB4 proliferation inhibition;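 also: parasite growth measured after 72 h incubation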; also: potency is read from the fitted curve at half-maximal effect
[8] = qHTS for differential inhibitors of proliferation of Plasmodium falciparum line 3D7 (AID 1876); also: potency is read from the fitted curve at half-maximal effect
[9] = qHTS for differential inhibitors of proliferation of Plasmodium falciparum line D10 (AID 1877);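 also: parasites grown with compound for 72 h before DNA staining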; also: potency is read from the fitted curve at half-maximal effect
[10] = qHTS for differential inhibitors of proliferation of Plasmodium falciparum line Dd2 (AID 1882); settings: Potency: Plasmodium falciparum Dd2 proliferation inhibition; also: nearly all actives have a fitted effect of over 65% in size; also: potency is read from the fitted curve at half-maximal effect
Method in brief: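 Dd2-infected erythrocytes (0.3% parasitemia, 2.5% hematocrit final) incubated with compound 72 h at 37 C, 5% CO2; lysed with saponin/Triton buffer containing SYBR Green I, incubated overnight in the dark, then read by fluorescence (485/535 nm). Normalized to 0.29 uM artemisinin and DMSO.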

[11] = qHTS for differential inhibitors of proliferation of Plasmodium falciparum line HB3 (AID 1886); settings: Potency: Plasmodium falciparum HB3 proliferation inhibition;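 also: parasites grown with compound for 72 h before SYBR Green readout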; also: potency is read from the fitted curve at half-maximal effect
[12] = qHTS Assay for Modulators of Human Peripheral Myelin Protein 22 (PMP22) Expression/Activity (AID 1967; active = well fitted curve in the direction sought with a large enough effect in the signal ratio; the % refers to the signal ratio)
Method in brief: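 Mouse MSC80 Schwann cells carrying Pmp22 promoter–green click beetle luciferase plus EF-alpha–red luciferase control, dosed 24 h at 37 °C. Dual-filter luminescence, overlap-corrected; %Activity from green/red ratio normalised to untreated cells, concentration-response curves fitted.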

[13] = target: ATP-dependent DNA helicase Q1 (Homo sapiens) (UniProt P46063); assay: qHTS Validation Assay for Inhibitors of RecQ-Like Dna Helicase 1 (RECQ1) (AID 2353)
Method in brief: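 50 nM RECQ1T1 preincubated 15 min with compound in Tris pH 8.0 buffer with MgCl2, DTT, Tween-20 and 2.5 ug/ml poly(dI-dC); started with 200 nM TAMRA/BHQ-2 forked duplex and 2 mM ATP. Unwinding read as fluorescence (525/598 nm), two reads 2 h apart.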

[14] = target: RecQ-like DNA helicase BLM (Homo sapiens) (UniProt P54132); assay: qHTS Validation Assay for Inhibitors of Bloom's syndrome helicase (BLM) (AID 2364)
Method in brief: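 Forked 20-bp duplex substrate (200 nM, TAMRA/BHQ-2) plus 2 mM ATP added after 15 min compound preincubation with 50 nM enzyme, pH 8.0, poly(dI-dC) 2.5 ug/ml. Strand separation followed by fluorescence (525/598 nm) over 2 h, normalized to enzyme-free and DMSO controls.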

[15] = Cytometric Cell-Based qHTS for Inhibitors of the mTORC1 Signaling Pathway in MEF (Tsc2-/-, p53-/-) Cells (AID 2660);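 also: percent of cells above a phospho-rpS6 to PI ratio cutoff in each well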
Method in brief: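 Tsc2-/-, p53-/- MEFs (empty vector) exposed to compound 24 h at 37 C, fixed, stained with Alexa-488 anti-phospho-rpS6 Ser235/236 and propidium iodide. Acumen laser scanning; phospho-S6/PI ratio thresholded against 7.5 nM rapamycin, reported as % positive cells.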

[16] = qHTS Assay for Lipid Storage Modulators (AID 1519; calls by dose curve); settings: Drosophila S3 cells, BODIPY lipid droplet/cell ratio, laser cytometry, cells loaded with oleic acid
Method in brief: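 Cells seeded at 5,000 per well were treated with compounds over a concentration series and loaded with oleic acid (400 uM, as added). Lipid droplet fluorescence (488 nm excitation, 500-530 nm channel) was read by laser-scanning cytometry and normalized to 20 uM Triacsin C.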

[17] = Cell Viability - LYMP1-002 - Assay at 40 hr (AID 994); also: nearly all actives have a fitted effect of over 60% in size
Method in brief: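 Luminescent ATP signal served as the viability readout, with decreases taken as toxicity. Cells were treated with compounds across a concentration range for 40 hours at 37 C, and AC50 values came from standard Hill modeling.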

[18] = qHTS Assay for Identification of Small Molecule Inducers of Hypoxia Response (AID 2120; active = well fitted curve in the direction sought with a large enough effect in the signal ratio, with a control signal flat, not every such curve was filed as active; the % refers to the signal ratio)
Method in brief: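 ME-180 HRE-bla cells plated in Opti-MEM/0.5% dialyzed FBS, rested 4-5 h, then dosed with compound titrations by pin tool. After 17 h at 37 degrees C, CCF4 dye loaded 2.5 h at RT; 460/530 nm ratio gave %Activity and AC50.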

[19] = target: Ferritin light chain (Equus caballus) (UniProt P02791); assay: qHTS Validation Assay for Identification of Novel General Anesthetics (AID 2323)
Method in brief: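 Horse-spleen apoferritin (10 uM) in PBS with 50% saturated 1-aminoanthracene; compounds pin-transferred, 10 min at room temperature. Fluorescence read at 380/535 nm, normalized to free 1-AMA and 1-AMA/apoferritin values; four-parameter Hill fit.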

[20] = qHTS for differential inhibitors of proliferation of Plasmodium falciparum line W2 (AID 1883); settings: Potency: Plasmodium falciparum W2 proliferation inhibition;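 also: parasites grown with compound for 72 h before lysis and staining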; also: potency is read from the fitted curve at half-maximal effect
[21] = measured here: cell count channel max response
[22] = measured here: lipid channel max response

Sequence of ATP-dependent DNA helicase Q1 (Homo sapiens) (P46063 whole entry, looked up): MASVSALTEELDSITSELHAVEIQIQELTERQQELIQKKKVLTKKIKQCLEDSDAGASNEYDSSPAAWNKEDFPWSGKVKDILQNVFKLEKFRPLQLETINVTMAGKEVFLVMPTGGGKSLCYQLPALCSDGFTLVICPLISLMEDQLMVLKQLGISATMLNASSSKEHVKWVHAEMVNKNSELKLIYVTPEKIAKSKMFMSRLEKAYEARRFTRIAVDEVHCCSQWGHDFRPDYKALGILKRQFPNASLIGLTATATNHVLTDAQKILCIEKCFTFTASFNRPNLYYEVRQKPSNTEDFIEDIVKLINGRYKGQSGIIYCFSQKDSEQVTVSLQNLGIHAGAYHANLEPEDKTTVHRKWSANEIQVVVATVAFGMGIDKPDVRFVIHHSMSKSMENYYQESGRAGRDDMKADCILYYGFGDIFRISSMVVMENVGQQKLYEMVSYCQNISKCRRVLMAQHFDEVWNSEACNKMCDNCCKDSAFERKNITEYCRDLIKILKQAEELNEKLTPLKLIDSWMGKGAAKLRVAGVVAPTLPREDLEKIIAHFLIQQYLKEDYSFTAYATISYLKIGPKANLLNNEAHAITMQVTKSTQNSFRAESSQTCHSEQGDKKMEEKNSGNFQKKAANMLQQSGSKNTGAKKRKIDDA
Sequence of Ferritin light chain (Equus caballus) (P02791 2-175 limits assumed): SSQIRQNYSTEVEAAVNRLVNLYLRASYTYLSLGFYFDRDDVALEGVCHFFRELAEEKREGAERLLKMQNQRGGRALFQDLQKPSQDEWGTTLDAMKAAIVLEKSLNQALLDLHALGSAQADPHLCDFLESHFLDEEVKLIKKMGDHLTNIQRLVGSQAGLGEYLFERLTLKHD
Sequence of DNA repair nuclease/redox regulator APEX1 (Homo sapiens) (P27695 whole entry, looked up): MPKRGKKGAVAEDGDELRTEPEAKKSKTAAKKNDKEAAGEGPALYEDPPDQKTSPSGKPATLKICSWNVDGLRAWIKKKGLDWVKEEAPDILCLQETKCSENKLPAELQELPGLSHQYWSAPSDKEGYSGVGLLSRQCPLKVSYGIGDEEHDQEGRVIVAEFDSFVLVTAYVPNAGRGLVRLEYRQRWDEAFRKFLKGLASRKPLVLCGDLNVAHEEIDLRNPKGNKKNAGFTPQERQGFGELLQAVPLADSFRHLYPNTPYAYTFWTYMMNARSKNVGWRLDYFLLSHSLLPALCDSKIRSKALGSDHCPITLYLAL
Sequence of RecQ-like DNA helicase BLM (Homo sapiens) (P54132 whole entry, looked up): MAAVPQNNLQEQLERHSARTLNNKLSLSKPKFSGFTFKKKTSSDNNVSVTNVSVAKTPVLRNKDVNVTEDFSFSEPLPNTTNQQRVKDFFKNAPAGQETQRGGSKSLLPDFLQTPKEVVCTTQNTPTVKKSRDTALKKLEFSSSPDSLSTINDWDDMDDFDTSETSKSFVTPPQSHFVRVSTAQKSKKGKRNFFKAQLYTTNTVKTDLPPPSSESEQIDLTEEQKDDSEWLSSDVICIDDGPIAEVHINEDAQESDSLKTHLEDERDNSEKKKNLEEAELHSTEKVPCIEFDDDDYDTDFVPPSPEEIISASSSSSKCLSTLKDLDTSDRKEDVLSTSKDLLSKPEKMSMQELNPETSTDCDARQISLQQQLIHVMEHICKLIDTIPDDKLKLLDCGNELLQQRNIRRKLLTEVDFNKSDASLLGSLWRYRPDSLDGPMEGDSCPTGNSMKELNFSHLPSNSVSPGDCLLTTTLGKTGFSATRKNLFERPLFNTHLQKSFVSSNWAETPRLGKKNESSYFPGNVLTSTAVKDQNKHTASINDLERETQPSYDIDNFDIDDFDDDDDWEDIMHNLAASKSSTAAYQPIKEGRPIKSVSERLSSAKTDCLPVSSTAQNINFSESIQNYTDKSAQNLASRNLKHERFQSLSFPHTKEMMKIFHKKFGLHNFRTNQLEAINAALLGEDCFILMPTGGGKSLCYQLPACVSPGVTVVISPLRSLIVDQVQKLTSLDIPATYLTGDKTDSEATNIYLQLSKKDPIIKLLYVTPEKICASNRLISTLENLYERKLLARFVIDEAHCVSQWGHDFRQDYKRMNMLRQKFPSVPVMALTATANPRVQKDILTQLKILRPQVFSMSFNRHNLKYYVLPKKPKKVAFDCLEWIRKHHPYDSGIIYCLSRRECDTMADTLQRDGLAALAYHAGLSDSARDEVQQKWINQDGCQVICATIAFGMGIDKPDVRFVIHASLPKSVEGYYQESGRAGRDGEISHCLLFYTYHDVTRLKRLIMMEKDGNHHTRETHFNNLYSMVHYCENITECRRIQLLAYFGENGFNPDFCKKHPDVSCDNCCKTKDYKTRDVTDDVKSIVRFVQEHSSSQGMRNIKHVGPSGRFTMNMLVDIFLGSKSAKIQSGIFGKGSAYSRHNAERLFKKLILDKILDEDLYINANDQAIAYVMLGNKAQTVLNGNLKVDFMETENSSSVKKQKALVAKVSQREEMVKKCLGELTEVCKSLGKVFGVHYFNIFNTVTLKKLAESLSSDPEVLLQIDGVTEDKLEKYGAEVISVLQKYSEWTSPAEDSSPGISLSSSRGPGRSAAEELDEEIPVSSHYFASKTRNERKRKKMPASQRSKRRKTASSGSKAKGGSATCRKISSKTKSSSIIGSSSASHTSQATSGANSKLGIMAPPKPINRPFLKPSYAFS

O=C1NC(c2cccc([N+](=O)[O-])c2)=CCN1c1ccccc1O
outcome [1]: inactive | outcome [2]: inactive | outcome [3]: inactive | outcome [4]: inactive | outcome [5]: inactive | Potency [6]: inactive | Potency [7]: inactive | Potency [8]: inactive | Potency [9]: inactive | Potency [10]: inactive | Potency [11]: inactive | outcome [12]: inactive | outcome [13]: inactive | outcome [14]: inactive | outcome [15]: inactive

OC(CCCN1CCCCC1)(c1ccccc1)c1ccccc1
activity change, negative = inhibition ([16]; at 25.7 µM (top of the series)): -0.646% (inactive) | max response [16, 21]: 10.3% | max response [16, 22]: 9.61%

OCc1c[nH]c2ccccc12
Potency [17]: inactive | activity change, negative = inhibition ([16]; at 57.5 µM (top of the series)): 3.03% (inactive) | max response [16, 21]: 0.192% | max response [16, 22]: 7.12% | outcome [18]: inactive

O=C(O)/C=C(\CC(=O)O)C(=O)O
activity change, negative = inhibition ([16]; at 57.5 µM (top of the series)): 3.99% (inactive) | max response [16, 21]: -7.3% | max response [16, 22]: 1.94%

Cc1ccc2c(Cl)cc(Cl)c(O)c2n1
activity change, negative = inhibition ([16]; at 57.5 µM (top of the series)): 4.67% (inactive) | max response [16, 21]: -3.23% | max response [16, 22]: 2.66%

CCOC(=O)NNc1nncc2ccccc12
activity change, negative = inhibition ([16]; at 25.7 µM (top of the series)): 0.543% (inactive) | max response [16, 21]: -3.66% | max response [16, 22]: -3.48%

O=C(CCCCC(=O)Nc1c(I)cc(I)c(C(=O)O)c1I)Nc1c(I)cc(I)c(C(=O)O)c1I
activity change, negative = inhibition ([16]; at 25.7 µM (top of the series)): -0.504% (inactive) | max response [16, 21]: -3.67% | max response [16, 22]: -4.34%

Cn1cnc2c(NCc3ccccc3)nc(NCCO)nc21
outcome [1]: inactive | outcome [2]: inactive | activity change, negative = inhibition ([16]; at 57.5 µM (top of the series)): -0.56% (inactive) | max response [16, 21]: -34.4% | max response [16, 22]: -34.7% | outcome [3]: inactive | outcome [4]: inactive | outcome [5]: inactive | Potency [6]: inactive | Potency [10]: inactive | outcome [19]: inactive | outcome [13]: inactive | outcome [14]: inactive | outcome [15]: inactive

NCC(=O)O
activity change, negative = inhibition ([16]; at 57.5 µM (top of the series)): -2.71% (inactive) | max response [16, 21]: 5.73% | max response [16, 22]: 4.04%

COc1ccccc1N1CCN(CCN2C(=O)CC3(CCCC3)CC2=O)CC1
outcome [1]: inactive | outcome [2]: inactive | outcome [3]: inactive | outcome [4]: inactive | outcome [5]: inactive | Potency [7]: inactive | Potency [8]: inactive | Potency [9]: inactive | Potency [10]: inactive | Potency [11]: inactive | outcome [12]: inactive | outcome [19]: inactive | outcome [13]: inactive | outcome [14]: inactive | outcome [15]: inactive

Nc1ncnc2nc[nH]c12
activity change, negative = inhibition ([16]; at 57.5 µM (top of the series)): 6.5% (inactive) | max response [16, 21]: 12.7% | max response [16, 22]: 22.5%

C[N+](C)(C)CCO
outcome [1]: inactive | outcome [2]: inactive | outcome [3]: inactive | outcome [4]: inactive | Potency [6]: inactive | Potency [7]: inactive | Potency [8]: inactive | Potency [9]: inactive | Potency [10]: inactive | Potency [20]: inactive | Potency [11]: inactive | outcome [12]: inactive | outcome [19]: inactive | outcome [13]: inactive | outcome [15]: inactive

O=[N+]([O-])c1ccc(-c2nc(-c3ccc(F)cc3)c(-c3ccncc3)[nH]2)cc1
outcome [1]: inactive | outcome [3]: inactive | outcome [5]: inactive | Potency [6]: 4.47 µM (active) | Potency [7]: 3.98 µM (active) | Potency [8]: 3.55 µM (active) | Potency [9]: 5.01 µM (active) | Potency [10]: 6.31 µM (active) | Potency [20]: 3.98 µM (active) | Potency [11]: 4.47 µM (active) | outcome [19]: inactive

CC(C)N(CCC(=O)c1ccc2ccccc2c1)Cc1ccccc1
outcome [1]: inactive | outcome [3]: inactive | outcome [4]: inactive | outcome [5]: inactive | Potency [8]: inactive | Potency [9]: inactive | Potency [10]: inactive | Potency [11]: inactive | outcome [13]: inactive
